Experimental data: the supplement of paper PMC10498489
The campaign covered roughly 2,300 compounds. About 330 (14%) showed activity. Not all results are given here. A number with no mark means an inactive call.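 Rule for the calls: active = median modified Z-score above 1.96; inactive = 1.96 or below.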

Test system: HepG2 Srxn1-GFP reporter cells (+30 nM CDDO-Me)
Experiment: Srxn1-GFP intensity median modified Z-score relative to plate median; higher = stronger NRF2 / oxidative stress reporter activation, active = hit call of the paper
Details: 10 µM; exposure time: 24h
Outline: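 HepG2 Srxn1-GFP BAC reporter cells were seeded at 20,000 per well in 96-well plates and co-exposed for 24 h to compound at 10 μM and an NRF2 activator at 30 nM, with DMSO at ≤0.1%, in three replicate plates. Cells were fixed with formaldehyde, stained with Hoechst and imaged by confocal microscopy, and cytoplasmic GFP was measured per cell, with images holding under 100 cells discarded. The reported value is the median over replicates of each plate's modified Z-score of GFP intensity. For this score, scaling used 1.4826 × median absolute deviation.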

| SMILES | Srxn1-GFP intensity median modified Z-score |
| --- | --- |
| COc1cc2c(cc1O)CCNC2C (configuration not stated) [euspeclibcmpd1467] | -0.387 |
| CCOP(=S)(OCC)Oc1ccc2c(C)c(Cl)c(=O)oc2c1 [euspeclibcmpd1023] | 1.02 |
| C[C@H]1O[C@H](O[C@H]2[C@H](O)[C@@H](O)[C@@H](O)[C@H](O)[C@@H]2O)[C@@H](N)C[C@@H]1N=C(N)C(=O)O [euspeclibcmpd1430] | -0.17 |
| NCCc1cc(O)c(O)cc1O [euspeclibcmpd220] | -0.288 |
| CC[C@H]1C[N@]2CCC1C[C@@H]2[C@@H](O)c1ccnc2ccc(OC)cc12 [euspeclibcmpd2090] | 0.772 |
| C[C@]12CCC3[C@@H](CC[C@@]45OC4C(=O)C(C#N)C[C@]35C)[C@H]1CC[C@@H]2O (some centres not stated) [euspeclibcmpd687] | -0.339 |
| CCC(C)[C@H]1O[C@]2(C=C[C@@H]1C)C[C@@H]1C[C@@H](C/C=C(\C)[C@@H](OC3C[C@H](OC)C(O[C@H]4C[C@H](OC)[C@@H](O)[C@H](C)O4)[C@H](C)O3)[C@@H](C)/C=C/C=C3\CO[C@@H]4[C@H](O)C(C)=CC(C(=O)O1)[C@]34O)O2 (some centres not stated) [euspeclibcmpd1285] | 16.3 (active) |
| CC(C)(O)C(Cl)(Cl)Cl [euspeclibcmpd1104] | -0.138 |
| C=C[C@H]1C[N@]2CC[C@H]1C[C@@H]2[C@@H](OC(=O)OCC)c1ccnc2ccc(OC)cc12 [euspeclibcmpd1022] | -0.0707 |
| CC=C(C)C(=O)O[C@H]1CC[C@@]2(C)[C@@H]3CC[C@H]4[C@]5(O)C[C@H](O)[C@@]6(O)[C@@H](CN7C[C@@H](C)CC[C@H]7[C@@]6(C)O)[C@]5(O)C[C@@]42O[C@]13O [euspeclibcmpd1469] | 0.0522 |
| Nc1[nH]c(=O)n2c1C2 [euspeclibcmpd933] | 0.164 |
| CS(=N)(=O)CCC(N)C(=O)O (configuration not stated) [euspeclibcmpd1752] | -0.455 |
| C[C@H]1O[C@@H](O[C@H]2[C@@H](O)C[C@H](O[C@H]3[C@@H](O)C[C@H](O[C@H]4CC[C@]5(C)C6CC[C@]7(C)C(c8coc(O)c8)CC[C@]7(O)C6CC[C@@H]5C4)O[C@@H]3C)O[C@@H]2C)C[C@H](O)[C@@H]1O (some centres not stated) [euspeclibcmpd95] | -1.81 |
| CO[C@H]1[C@H](O)[C@@H](O[C@H]2CC[C@]3(C=O)C4CC[C@]5(C)C(c6coc(O)c6)CC[C@]5(O)C4CC[C@@H]3C2)O[C@@H](C)[C@@H]1O (some centres not stated) [euspeclibcmpd2165] | 3.39 (active) |
| CC1OC(OC2C(O)CC(OC3C(O)CC(OC4CCC5(C)C(CCC6C5CCC5(C)C(c7coc(O)c7)C(O)CC65O)C4)OC3C)OC2C)CC(O)C1O (configuration not stated) [euspeclibcmpd1936] | 2.78 (active) |
| CC1OC(OC2C=C3CCC4C(CCC5(C)C(c6ccc(=O)oc6)CCC45O)C3(C)CC2)C(O)C(O)C1O (configuration not stated) [euspeclibcmpd1931] | 2.81 (active) |
| C[C@H]1O[C@@H](O[C@H]2[C@@H](O)C[C@H](O[C@H]3[C@@H](O)C[C@H](O[C@H]4CC[C@]5(C)C6C[C@@H](O)[C@]7(C)C(c8coc(O)c8)CC[C@]7(O)C6CC[C@@H]5C4)O[C@@H]3C)O[C@@H]2C)C[C@H](O)[C@@H]1O (some centres not stated) [euspeclibcmpd96] | -1.88 |
| C[C@@]12C(c3coc(O)c3)CC[C@]1(O)C1CC[C@@H]3C[C@@H](O)CC[C@]3(C)C1C[C@H]2O (some centres not stated) [euspeclibcmpd2259] | -0.638 |
| C[C@@H]1O[C@@H](O[C@H]2CC[C@]3(C=O)C4CC[C@]5(C)C(c6coc(O)c6)CC[C@]5(O)C4CC[C@]3(O)C2)[C@H](O)[C@H](O)[C@H]1O (some centres not stated) [euspeclibcmpd1374] | 7.48 (active) |
| C[C@@H]1O[C@@H](O[C@H]2C[C@@H](O)[C@]3(CO)C4C(CC[C@]3(O)C2)[C@@]2(O)CCC(c3coc(O)c3)[C@@]2(C)C[C@H]4O)[C@H](O)[C@H](O)[C@H]1O (some centres not stated) [euspeclibcmpd1207] | -1.16 |
| CNNC [euspeclibcmpd2278] | -0.486 |

| SMILES | Srxn1-GFP intensity median modified Z-score |
| --- | --- |
| O=C(O)CCC1NCC2CC1CN1CCCCC21 (configuration not stated) [euspeclibcmpd2022] | -0.148 |
| O=C1CCCC2C3C[C@H](CN12)[C@@H]1CCCCN1C3 (some centres not stated) [euspeclibcmpd1695] | -0.101 |
| CCC(=O)O[C@H]1CCC2C3CC=C4CC(=O)CC[C@]4(C)C3CC[C@@]21C (some centres not stated) [euspeclibcmpd7] | 0.269 |
| C[N+]1(C)C2CCC1CC(OC(=O)C(CO)c1ccccc1)C2 (configuration not stated) [euspeclibcmpd790] | -0.464 |
| CN1CCCCC1c1ccc(-c2cccnc2)nc1 (configuration not stated) [euspeclibcmpd1697] | -0.301 |
| C[N+]12CCC(CC1)C(OC(=O)C(O)(c1ccccc1)c1ccccc1)C2 (configuration not stated) [euspeclibcmpd67] | 0.0285 |
| O=P1(N(CCCl)CCCl)NCCCO1 (configuration not stated) [euspeclibcmpd2335] | -0.33 |
| N=c1nc[nH][nH]1 [euspeclibcmpd1771] | -0.334 |
| COc1ccc(C(=O)N2CCCC2=O)cc1 [euspeclibcmpd835] | 1.03 |
| NC(Cc1ccc(N(CCCl)CCCl)cc1)C(=O)O (configuration not stated) [euspeclibcmpd181] | 0.947 |
| COc1cc2c(cc1OC)C1C(=O)c3ccc4oc(C(C)C)cc4c3O[C@@H]1CO2 (some centres not stated) [euspeclibcmpd1384] | 0.895 |
| C=C(C)[C@H]1Cc2c(ccc3c2O[C@@H]2COc4cc(OC)c(OC)cc4C2C3=O)O1 (some centres not stated) [euspeclibcmpd1688] | 63.1 (active) |
| C=C(C)C1Cc2c(ccc3c(=O)c4c(oc23)COc2cc(OC)c(OC)cc2-4)O1 (configuration not stated) [euspeclibcmpd1633] | 0.389 |
| COc1cc2c(cc1OC)-c1c(oc3c4c(ccc3c1=O)OC(C(C)C)C4)CO2 (configuration not stated) [euspeclibcmpd1802] | -0.169 |
| COc1cc2c(cc1OC)C1C(=O)c3ccc4c(c3O[C@@H]1CO2)CC(C(C)C)O4 (some centres not stated) [euspeclibcmpd1349] | 54.1 (active) |
| CCC1(c2ccc(N)cc2)CCC(=O)NC1=O (configuration not stated) [euspeclibcmpd20] | -0.169 |
| C[C@]12CCC(=O)C=C1CCc1ccc(O)cc12 [euspeclibcmpd2145] | -0.0198 |
| NC(=O)c1cc([N+](=O)[O-])cc([N+](=O)[O-])c1 [euspeclibcmpd211] | 1.85 |
| CC(=O)O[C@H]1CC[C@@]2(C)C(=CCC3C2CC[C@]2(C)C(=O)CCC32)C1 (some centres not stated) [euspeclibcmpd1015] | -0.448 |
| CC1[C@H](C)OC(=O)CC(O)CC(O)CC(O)CCC(O)C(O)C[C@]2(O)CC(O)C(C(=O)O)C(CC(OC3O[C@H](C)[C@@H](O)[C@H](N)[C@@H]3O)/C=C/C=C/C=C/C=C/CC/C=C/C=C/[C@H](C)[C@H]1O)O2 (some centres not stated) [euspeclibcmpd218] | 0.964 |
| c1ccc2c(c1)OCC(C1=NCCN1)O2 (configuration not stated) [euspeclibcmpd1238] | 0.16 |

| SMILES | Srxn1-GFP intensity median modified Z-score |
| --- | --- |
| COc1cccc([C@]2(O)CCCC[C@H]2CN(C)C)c1 [euspeclibcmpd765] | -0.221 |
| NC(=O)C[S+]([O-])C(c1ccccc1)c1ccccc1 (configuration not stated) [euspeclibcmpd2299] | 0.327 |
| O=C1C=C2C=CC3C[C@@]2(O1)[C@H]1CCCCN31 [euspeclibcmpd1211] | 9.38 (active) |
| CC1NCCc2cc(O)c(O)cc21 (configuration not stated) [euspeclibcmpd2171] | -0.549 |
| CC[C@H]1C2CC3[C@@H]4N(C)c5ccccc5[C@]45C[C@@H](C2C5O)N3[C@@H]1O (some centres not stated) [euspeclibcmpd1044] | -0.296 |
| Cc1[nH]c2ccccc2c1CN(C)C [euspeclibcmpd2173] | -0.24 |
| CN1C2C[C@H](OC(=O)C(CO)c3ccccc3)C[C@H]1[C@H]1OC21 (some centres not stated) [euspeclibcmpd266] | -0.44 |
| Cc1cccc(C)c1N=C1NCCCS1 [euspeclibcmpd416] | -0.674 |
| CCOC(=O)C1C(C=C(C)C)C1(C)C (configuration not stated) [euspeclibcmpd1522] | 0.0825 |
| C=C/C=C\CC1=C(C)C(OC(=O)C2[C@@H](C=C(C)C)C2(C)C)CC1=O (some centres not stated) [euspeclibcmpd1257] | 2.3 (active) |
| CC(C)=CC1C(C(=O)OCc2cccc(Oc3ccccc3)c2)C1(C)C (configuration not stated) [euspeclibcmpd1161] | -0.28 |
| O=C(O)CCCc1ccc(N(CCCl)CCCl)cc1 [euspeclibcmpd51] | -0.412 |
| C=C[C@H]1C[N@@]2CC[C@H]1C[C@H]2[C@H](O)c1ccnc2ccccc12 [euspeclibcmpd2388] | -0.0385 |
| O=[N+]([O-])O[C@H]1CO[C@H]2[C@@H]1OC[C@H]2O[N+](=O)[O-] [euspeclibcmpd166] | -0.506 |
| O=[N+]([O-])O[C@@H]1CO[C@H]2[C@@H]1OC[C@@H]2O [euspeclibcmpd605] | 3.27 (active) |
| Cc1cc(OC(=O)N2CCCCC2)c(C(C)C)cc1[N+](C)(C)C [euspeclibcmpd1842] | 0.636 |
| COc1ccc(O)c(C(C)(C)C)c1 [euspeclibcmpd2212] | 0.639 |
| O=C1c2ccccc2-c2cccc3cccc1c23 [euspeclibcmpd1379] | 0.148 |
| C=C(C)c1cc2cc(C(C)=O)c(O)cc2o1 [euspeclibcmpd1716] | 10.1 (active) |
| O=C(O)CCCO [euspeclibcmpd2162] | -0.552 |
